In PubChem BioAssay (NCATS) one finds Potency, activity change, negative = inhibition and max response data, which are given here for 24 compounds.

Molecules are shown by their SMILES. Results filed as inconclusive are left out. Active and inactive are the calls of the source. Unless noted, calls come from the whole dose curve; as a rule, active = well fitted curve in the direction sought with a large enough effect; inconclusive = small, poorly fitted or top-dose-only effect, or another doubt; inactive = no such curve, though single readings can be large; an effect the other way counts as inactive or inconclusive.

The target of assay [1] is Cytochrome P450 3A4 (Homo sapiens) (UniProt P08684). Briefly: qHTS Assay for Inhibitors and Substrates of Cytochrome P450 3A4 (AID 884). For activity change, negative = inhibition: % is set by controls: 0 for no effect and ±100 for the full control effect. Note: nearly all actives have a fitted effect of over 50% in size. Note: potency is the fitted concentration of half-maximal effect. In outline: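 Luminescent readout of luciferin produced by CYP3A4 (20 nM) dealkylation of Luciferin-PPXE, 25 uM (its KM). NADPH-driven reaction ran 60 min at RT after 10 min compound preincubation; data scaled to 57 uM ketoconazole as 100% inhibition.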
Sequence of Cytochrome P450 3A4 (Homo sapiens) (P08684 whole entry, looked up): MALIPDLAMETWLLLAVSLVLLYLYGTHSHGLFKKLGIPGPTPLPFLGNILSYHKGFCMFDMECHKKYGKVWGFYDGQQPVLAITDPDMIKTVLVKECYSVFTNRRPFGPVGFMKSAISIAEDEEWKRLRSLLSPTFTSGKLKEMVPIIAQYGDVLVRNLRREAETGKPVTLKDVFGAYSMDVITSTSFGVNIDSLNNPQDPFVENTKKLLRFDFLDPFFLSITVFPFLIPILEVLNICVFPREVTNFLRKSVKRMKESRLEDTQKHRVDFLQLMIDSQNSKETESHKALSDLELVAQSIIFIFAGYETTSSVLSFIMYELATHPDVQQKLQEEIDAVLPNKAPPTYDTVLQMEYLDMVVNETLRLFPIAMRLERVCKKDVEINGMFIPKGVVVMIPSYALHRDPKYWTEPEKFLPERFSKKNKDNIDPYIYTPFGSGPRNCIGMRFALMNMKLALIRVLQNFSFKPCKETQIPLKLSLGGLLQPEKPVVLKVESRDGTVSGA
Background: qHTS replaces the single test concentration by a dilution series.

Assay [2] in a line: Confirmation and Secondary Assay for Modulators of Hemoglobin Beta Chain Splicing at IVS2 654 locus (AID 910).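 Note: HeLa cells stably carrying EGFP split by mutant beta-globin IVS2-654 intron; per-well total GFP intensity by laser scanning cytometry after 2-day treatment; % of control where 0% means no effect.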 In outline: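 Readout: per-well total peak green fluorescence (488 nm ex, 500–520 nm em) from objects 5–250 µm, reflecting correct splicing of an EGFP-654 reporter. Compounds were applied for 2 days at 37 °C to overnight-plated HeLa EGFP-654 cells; controls were DMSO and 500 nM IVS2-654 PNA.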

Assay [3] is described as follows: Confirmation and Secondary Assay for Modulators of Hemoglobin Beta Chain Splicing at IVS2 705 locus (AID 930).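 Note: HeLa cells stably expressing the EGFP-705 splicing reporter; % of control where 0% means no effect.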 In a few lines: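 Assay measures total GFP intensity per well in HeLa EGFP-705 cells after 2 days with compound; mis-splicing normally truncates EGFP, so fluorescence indicates corrected splicing.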
Assay [4] is described as follows: qHTS Assay for Lipid Storage Modulators (AID 1519; calls by dose curve; for activity change, negative = inhibition: % is set by controls: 0 for no effect and ±100 for the full control effect). The conditions noted are these: Drosophila S3 cells, BODIPY lipid droplet/cell ratio, laser cytometry, cells loaded with oleic acid; for activity change, negative = inhibition: at 57.5 µM (top of the series). In outline:
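Cells seeded at 5,000 per well were treated with compounds over a concentration series and loaded with oleic acid (400 uM, as added). Lipid droplet fluorescence (488 nm excitation, 500-530 nm channel) was read by laser-scanning cytometry and normalized to 20 uM Triacsin C.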

Assay [5] concerns the target Cytochrome P450 3A4 (Homo sapiens) (UniProt P08684). In words: qHTS Assay for Activators of Cytochrome P450 3A4 (AID 885). Note: nearly all actives have a fitted effect of over 65% in size. In outline:
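Luminescent readout of luciferin formed from 25 uM Luciferin-PPXE (KM level) by 20 nM CYP3A4 in 200 mM KPO4, with 60 min NADPH-driven reaction at room temperature after 10 min compound exposure. Ketoconazole (57 uM) defined 100% inhibition.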

[6] abbreviates: measured here: cell count channel max response.
Where [7] appears, read: measured here: lipid channel max response.

In the case of `COC(=O)/C=C/C(C)=C/C=C/C(C)=C/C=C/C=C(C)/C=C/C=C(C)/C=C/C(=O)O`, the Potency result in assay [1], in assay [2] and in assay [3] was “inactive” in each case. For the same compound, the activity change, negative = inhibition in assay [4] is 5.02% (inactive). For the same compound, the figures for the max response in assay [4] (setting [6]) and in assay [4] (setting [7]) were 17.2% and 24.2%, respectively.
Turning to `CC(C)C(C)/C=C/C(C)C1CCC2C3=CC=C4CC(O)CCC4(C)C3CCC21C` (stereo not drawn), the Potency entry in assay [1], in assay [2] and in assay [3] was “inactive” throughout. The activity change, negative = inhibition in assay [4] was 4.22% (inactive). The max response in assay [4] (setting [6]) worked out at 8.27%; in assay [4] (setting [7]), 15.2%.
On to `COC(=O)[C@]1(C)CCC[C@]2(C)c3ccc(C(C)C)cc3C(=O)CC12` (stereo partly drawn), for which the Potency in assay [1] is 25.1 µM (active). The Potency entry in assay [5], in assay [2] and in assay [3] was “inactive” throughout. In addition, the activity change, negative = inhibition in assay [4] is 1.78% (inactive). Further, the max response in assay [4] (setting [6]) is 15.8%; in assay [4] (setting [7]), 18.5%.
For `COc1ccc(-c2coc3cc(O)ccc3c2=O)c(O)c1O`, the Potency result in assay [1], in assay [2] and in assay [3] was “inactive” each time. The activity change, negative = inhibition in assay [4] is 8.68% (inactive). Besides, the max response in assay [4] (setting [6]) is -1.1%; in assay [4] (setting [7]) it was 7.57%.
In the case of `COc1ccc2c(c1)OCC(Cc1ccc(O)c(OC)c1)C2=O` (stereo not drawn), in assay [1], the Potency was 2 µM (active). The Potency result in assay [5], in assay [2] and in assay [3] was “inactive” in each case. The activity change, negative = inhibition in assay [4] was 13.3% (inactive). The max response amounted to 8.4% in assay [4] (setting [6]) and 29.2% in assay [4] (setting [7]).
In the case of `COC(=O)C(O)C1C(C)(C)C(OC(C)=O)C2CC3=C4CC(=O)OC(c5ccoc5)[C@]4(C)CCC3[C@@]1(C)C2=O` (stereo partly drawn), in assay [1], the Potency is 10 µM (active). The Potency entry in assay [5], in assay [2] and in assay [3] was “inactive” in each case. In addition, the activity change, negative = inhibition in assay [4] was 0.311% (inactive). In addition, the figures for the max response in assay [4] (setting [6]) and in assay [4] (setting [7]) were 4.91% and 8.34%, respectively.
As to `CC(CC(O)C1OC1(C)C)C1CCC2(C)C3=CCC4C(C)(C)C(=O)CCC4(C)C3CC[C@@]12C` (stereo partly drawn), the Potency entry in assay [1], in assay [2] and in assay [3] was “inactive” in each case. Further, in assay [4], the activity change, negative = inhibition was 3.08% (inactive). Besides, the max response in assay [4] (setting [6]) was found to be 2.59%; in assay [4] (setting [7]), 11%.
In the case of `CC(=O)OC1CC2C(C)(C)C(O)CC[C@@]2(C)C2CC[C@@]3(C)C(c4ccoc4)OC(=O)C4OC43[C@]12C` (stereo partly drawn), the Potency in assay [1] was 2.51 µM (active). Also, the Potency result in assay [5], in assay [2] and in assay [3] was “inactive” throughout. In assay [4], the activity change, negative = inhibition was -20.5% (inactive). Further, the max response in assay [4] (setting [6]) is -7.63%; in assay [4] (setting [7]), -27.3%.
For the compound `CC(C)CCCC(C)C1CCC2C3CC(O)[C@@]4(O)CC(O)CC[C@@]4(C)C3CC[C@@]12C` (stereo partly drawn), the Potency result in assay [1], in assay [2] and in assay [3] was “inactive” in each case. The activity change, negative = inhibition in assay [4] was 4.13% (inactive). In addition, the max response in assay [4] (setting [6]) amounted to 10.2%; in assay [4] (setting [7]), 14.9%.
Take `COc1ccc2c(c1)OC1(O)COc3cc(OC)c(OC)cc3C1=C2` (stereo not drawn): the Potency in assay [1] was 7.94 µM (active). Moreover, the Potency entry in assay [5], in assay [2] and in assay [3] was “inactive” each time. The activity change, negative = inhibition in assay [4] is 0.865% (inactive). In addition, the max response in assay [4] (setting [6]) is -18.4%; in assay [4] (setting [7]), -15.5%.
Turning to `O=c1cc(-c2ccc(O)cc2)oc2cc(OC3OC(CO)C(O)C(O)[C@H]3O[C@@H]3OC[C@@](O)(CO)C3O)cc(O)c12` (stereo partly drawn), the Potency result in assay [1], in assay [2] and in assay [3] was “inactive” throughout. For the same compound, the activity change, negative = inhibition in assay [4] is 1.57% (inactive). Also, the max response in assay [4] (setting [6]) was determined as 23.4%; in assay [4] (setting [7]) it was 26.6%.
Consider `CCCCCCCCCCCCCCC(C(=O)O)C(O)(CC(=O)OC)C(=O)O` (stereo not drawn), for which the Potency result in assay [1], in assay [2] and in assay [3] was “inactive” throughout. Also, the activity change, negative = inhibition in assay [4] is 5.93% (inactive). For the same compound, the max response in assay [4] (setting [6]) was found to be 16.5%; in assay [4] (setting [7]) it was 25.2%.
Turning to `O=C(/C=C/c1ccc(O)cc1)c1ccccc1O`, the Potency in assay [1] is 1.58 µM (active). The Potency result in assay [5], in assay [2] and in assay [3] was “inactive” each time. The activity change, negative = inhibition in assay [4] is -18.4% (inactive). The max response in assay [4] (setting [6]) is 5.42%; in assay [4] (setting [7]), -11.8%.
Consider `O=c1c(O)c(-c2ccccc2)oc2cc(O)ccc12`, for which the Potency entry in assay [5], in assay [2] and in assay [3] was “inactive” each time. In addition, the activity change, negative = inhibition in assay [4] is 6.29% (inactive). Also, the max response in assay [4] (setting [6]) is -1.89%; in assay [4] (setting [7]), 5.57%.
Take `CC(C1OC(C)(C)C(O)C1O)C1CC[C@@]2(C)C3=CCC4C(C)(C)C(=O)CC[C@]4(C)C3CC[C@@]12C` (stereo partly drawn): the Potency entry in assay [1], in assay [2] and in assay [3] was “inactive” in each case. Besides, the activity change, negative = inhibition in assay [4] was 5.14% (inactive). The max response in assay [4] (setting [6]) was -0.971%; in assay [4] (setting [7]) it was 3.6%.
Take `O=c1c(O)cccc2cc(O)c(O)c(O)c12`: the Potency entry in assay [5] and in assay [2] was “inactive” in each case. For the same compound, the activity change, negative = inhibition in assay [4] was 9.52% (inactive). The results for the max response in assay [4] (setting [6]) and in assay [4] (setting [7]) were 11.8% and 24.4%, respectively.
Consider `CC(C)C1=CC2=CCC3[C@@](C)(CCC[C@@]3(C)C(=O)O)C2CC1` (stereo partly drawn), for which the Potency entry in assay [5], in assay [2] and in assay [3] was “inactive” in each case. For the same compound, the activity change, negative = inhibition in assay [4] was 4.85% (inactive). The values for the max response in assay [4] (setting [6]) and in assay [4] (setting [7]) were 5.3% and 10.4%, respectively.
As for `O=c1c(O)c(-c2ccccc2)oc2ccccc12`, the Potency result in assay [5], in assay [2] and in assay [3] was “inactive” throughout. Besides, the activity change, negative = inhibition in assay [4] was 0.0192% (inactive). The max response was -10% in assay [4] (setting [6]) and -11.2% in assay [4] (setting [7]).
On to `CCc1ccc2c(O)c3c(cc2c1C(=O)OC)C(=O)c1c(O)ccc(O)c1C3=O`, for which the Potency result in assay [1], in assay [2] and in assay [3] was “inactive” each time. In addition, in assay [4], the activity change, negative = inhibition was 12.8% (inactive). The max response in assay [4] (setting [6]) amounted to 5.77%; in assay [4] (setting [7]) it was 24.1%.
Consider `C=CCCCCCCCCCCCc1ccco1`, for which the Potency entry in assay [1] and in assay [3] was “inactive” each time. The activity change, negative = inhibition in assay [4] is 3.13% (inactive). For the same compound, the max response was 16.1% in assay [4] (setting [6]) and 21.7% in assay [4] (setting [7]).
On to `CSC(N)=NCCCC(N)C(=O)O` (stereo not drawn), for which the Potency entry in assay [1], in assay [2] and in assay [3] was “inactive” each time. Moreover, the activity change, negative = inhibition in assay [4] was 1.56% (inactive). For the same compound, the max response in assay [4] (setting [6]) was determined as 5.01%; in assay [4] (setting [7]), 8.49%.
For `Oc1cc(O)c2c(c1)OC(c1cc(O)c(O)c(O)c1)C(O)C2` (stereo not drawn), the Potency entry in assay [1], in assay [2] and in assay [3] was “inactive” each time. Further, the activity change, negative = inhibition in assay [4] was 12.8% (inactive). For the same compound, the values for the max response in assay [4] (setting [6]) and in assay [4] (setting [7]) were 12.7% and 24.8%, respectively.
With `COc1cc(O)c(C(=O)/C=C/c2ccccc2)c(OC)c1`, the Potency entry in assay [5], in assay [2] and in assay [3] was “inactive” in each case. Besides, in assay [4], the activity change, negative = inhibition is -11.9% (inactive). In addition, the max response in assay [4] (setting [6]) is 2.78%; in assay [4] (setting [7]), -7.25%.
Regarding `CC(=O)OC1CC(OC(C)=O)[C@]2(C)C(CC(O)[C@]3(C)C2CC[C@@]2(C)C(c4ccoc4)OC(=O)C4O[C@]432)C1(C)C` (stereo partly drawn), the Potency result in assay [5], in assay [2] and in assay [3] was “inactive” in each case. In assay [4], the activity change, negative = inhibition was -15.6% (inactive). Besides, the max response in assay [4] (setting [6]) is -1.7%; in assay [4] (setting [7]) it was -11.8%.
